In PubChem BioAssay AID1487 (National Center for Advancing Translational Sciences (NCATS), 2009):
The campaign covered roughly 200,000 compounds. About 25 (0.01%) were called active. Entries that show only a call come without a potency. Another 23% or so got no clear call; they are omitted. This excerpt belongs to a sample that is enriched for actives. Values without a mark were called inactive. Calls follow the shape of the dose curve; as a rule, active = well fitted inhibition curve with a large enough effect in the signal ratio, with a control signal flat (not every such curve was filed as active); inconclusive = small, poorly fitted or top-dose-only effect, or effect the other way, or a change in a side signal; inactive = flat fitted curve, though single readings scatter; the % refers to the signal ratio.

Assay: qHTS Assay for Modulators of Lamin A Splicing
Conditions: HeLa LMNA splicing GFP/RFP minigene ratio, 48 h; series mostly up to 46 µM
From the text: NCGC Assay Overview: Hutchinson-Gilford Progeria Syndrome (HGPS) is a pediatric premature aging disease caused by a spontaneous mutation in the lamin A/C (LMNA) gene. The mutation activates a cryptic splice site in the LMNA pre-mRNA which results in production of a pre-lamin A protein that cannot be processed properly. The mutant protein accumulates in the nucleus and negatively affects numerous cellular functions. Correction of the splicing defect in HGPS patient cells using a targeted oligonucleotide (exo11) leads to reversal of the cellular disease phenotypes. To identify small molecule modulators of aberrant LMNA splicing, a homogenous assay was constructed in HeLa cells that used a GFP containing minigene to report on correction of aberrant splicing in lamin A and a RFP (DsRed2) to report on cell viability, uniformity and nonspecific effects on the assay signal. This assay was adapted to laser-scanning microplate cytometry (Acumen, TTP Labtech) where miniaturization of the assay to a 1,536-well plate format was possible. References: Bowen, W. P.; Wylie, P. G. Application of Laser-Scanning Fluorescence Microplate Cytometry in High Content Screening. Assay Drug Dev Technol 2006;4:209-221. Scaffidi P, Misteli T. Reversal of the cellular phenotype in the premature aging disease Hutchinson-Gilford progeria syndrome. Nat.
NCGC Assay Protocol Summary: Reagents/Controls: Stable clones expressing DsRed2 and lamin A-EGFP were generated by Cell and Molecular Technologies in S3 HeLa cells. HeLa cells were prepared for the assay when they were 70-90% confluent. The cells were counted and resuspended in Opti-MEM I (no phenol red; Gibco), 2% FBS, 1% penicillin/ streptomycin (Gibco) at concentration of 120 cells/uL concentration. The suspension was passed through a Falcon basket filter with pore size 40um (Beckton Dickson). Control titrations: column […] 1536-well plate contained a sixteen point titration (1:2 dilutions) in duplicate of ancitabine (Sigma: A8598) beginning at 40 uM final concentration. Column 2 contained a sixteen point titration (1:2 dilutions) of cycloheximide beginning at 1.4 mM final concentration. Column 3 contained ancitabine at 40 uM and column 4 contained was the vehicle control (0.5% DMSO final concentration). Assay Steps: 5 uL of HeLa cells were plated in Aurora LoBase black clear bottom (cyclic-olefin polymer) 1536-well plates at a final density of 600 cells/well. Controls and library compounds were added with a 1536-well pin array using the Kalypsys pin-tool. The plates were then incubated for 48 hrs in a cell-culture incubator (37 °C; 5% CO2, 98% humidity). Following incubation the plates were read on the Acumen Explorer using the 488 nm laser. Data was collected on objects between 10 and 100 um in size. Cell objects were defined by a 15 um width x 10 um depth filter. The ratio of the total object intensity in PMT1 (500-530 nm emission; GFP) over PMT3 (575-640 nm emission; RFP) was calculated for analysis. Keywords: NIH Roadmap, MLSCN, MLI, MLSMR, qHTS, NCGC, lamin A, Progeria, RNA splicing.
Potency is read from the fitted curve at half-maximal effect.

Row | SMILES | ratio change, negative = inhibition | Potency
1 | COc1ccc(CNC(=O)COCc2cc(-c3cccs3)on2)cc1OC | inactive | –
2 | CC(C)(C)NC(=O)Cn1cnc2cc([N+](=O)[O-])ccc2c1=O | inactive | –
3 | CC(=O)Nc1cccc(NC(=O)c2c(-c3ccccc3)noc2C)c1 | inactive | –
4 | Cc1ccc(C(c2nnnn2C(C)(C)C)N2CCc3ccccc3C2)cc1 (stereo unspecified) | -3.87% [at 46.1 µM] | –
5 | CCOC(=O)c1c(-c2cccc(N)c2)cn2ccccc12 | inactive | –
6 | O=C(Cc1ccc(Cl)cc1)NCc1nc(-c2ccccc2)no1 | inactive | –
7 | O=C(Nc1ccc(C(=O)OCc2cc(=O)n3nc(C4CC4)sc3n2)cc1)c1ccc(F)cc1 | inactive | –
8 | OC(COc1ccc(CN2CCSCC2)cc1)CN1CCCCC1 (stereo unspecified) | inactive | –
9 | COc1cccc(CNC(=O)C2CCN(S(=O)(=O)c3ccc4c(ccn4C)c3)CC2)c1 | inactive | –
10 | COc1ccc(Sc2nc(-c3ccccc3)ncc2OC)cc1 | inactive | –
11 | CCCNC(=O)CCC(=O)N1Cc2ccccc2Oc2ncccc21 | inactive | –
12 | CCN1CCN(CCCNC(=O)c2ccc3c(c2)sc2nc(-c4ccc(OC)cc4)cn23)CC1 | inactive | –
13 | CSc1nc2c(c(=O)[nH]1)C(c1cccc(Cl)c1Cl)CC(=O)N2 (stereo unspecified) | -8.67% [at 9.22 µM] | –
14 | CCOc1cc(C(=O)Nc2nnc3n2CCS3)cc(OCC)c1OCC | inactive | –
15 | CC(=O)c1cccc(-n2nnnc2SCC(=O)NNC(=O)C2CCCCC2)c1 | 7.45% [at 9.22 µM] | –
16 | Cc1ccc(COc2ccc(C(=O)NN)cc2)cc1 | inactive | –
17 | Cc1ccsc1C1C(C#N)=C(N)OC2=C1C(=O)CC(C)(C)C2 (stereo unspecified) | 3.22% [at 9.22 µM] | –
18 | COc1c(C=O)c(CCN(C)C(=O)c2ccc(F)cc2)cc2c1OCO2 | inactive | –
19 | Cc1ccc2c(c1)C1CN(C)CCC1N2C(=S)Nc1ccc(OC(F)F)cc1 (stereo unspecified) | inactive | –
20 | COc1cc(C(=O)Nc2cc(C(F)(F)F)ccc2-n2cncn2)cc(OC)c1OC | inactive | –
21 | COc1ccc(C(C)=O)cc1CSc1nc2nc(C)cc(C)n2n1 | inactive | –
22 | COc1ccc(-c2cn3cccnc3n2)cc1 | inactive | –

Row | SMILES | ratio change, negative = inhibition | Potency
23 | COc1ccccc1CNC(=O)c1ccccc1NC(=O)c1nsc2ccccc12 | inactive | –
24 | O=C(Nc1ccc(Br)cn1)c1ccc([N+](=O)[O-])cc1Cl | inactive | –
25 | CCc1ccc(NC(=O)c2nn(-c3ccc(C)cc3)c(=O)n(C)c2=O)cc1 | inactive | –
26 | Cc1onc(-c2ccccc2)c1C(=O)Nc1ccccc1C#N | inactive | –
27 | CCCCCN(C(=O)NC(=O)Nc1cccc(C)c1C)S(C)(=O)=O | inactive | –
28 | Cc1ccc(SCC(=O)Nc2ccc3oc(-c4ccccc4F)nc3c2)cc1 | inactive | –
29 | COCCNC(=O)c1ccc(-n2c(SCc3cccnc3)nc3ccccc3c2=O)cc1 | inactive | –
30 | N#C/C(=C(\O)C(F)(F)F)c1nnc2n1CCCCC2 | inactive | –
31 | Cc1c(-c2cccc(NC(=O)C(C)(C)C)c2)nc2ncccn12 | inactive | –
32 | O=C(CSc1nnc2ccc(-c3ccncc3)nn12)N1CCCCC1 | inactive | –
33 | Cc1ccccc1-n1nc(SCC(=O)O)sc1=S | inactive | –
34 | CCOC(=O)Cn1c(=O)n(-c2ccccc2OC)c2nc(-c3cccc(F)c3)nc(C(N)=O)c21 | inactive | –
35 | COc1ccc(Cc2n[nH]c(=S)n2NC(=O)Nc2ccc(C)cc2)cc1 | inactive | –
36 | CCOc1ccc(-n2cnc3c(=O)[nH]c(N)nc32)cc1 | inactive | –
37 | Cc1ccc(S(=O)(=O)CC(=O)Nc2c(C)n(C)n(-c3ccccc3)c2=O)cc1 | inactive | –
38 | COc1ccc(S(=O)(=O)NCC2CCCN(C(=O)c3occc3C)C2)cc1 (stereo unspecified) | inactive | –
39 | COC(=O)CSc1ncnc2c1cnn2-c1ccc(C)cc1C | inactive | –
40 | COc1cccc(CN(C)CC(=O)Nc2ccccc2C(=O)Nc2ccccc2)c1 | inactive | –
41 | COc1ccc(NC(=O)N2CCCn3nc(C)cc32)cc1OC | inactive | –
42 | Cc1c(CCNC(=O)c2ccc(C(F)(F)F)cc2)sc2nc(-c3ccc(F)cc3)nn12 | inactive | –
43 | CN1CCN(/N=C2/C(=O)Nc3ccc([N+](=O)[O-])cc32)CC1 | inactive | –
44 | CC(=O)N1CCCc2ccc(NS(=O)(=O)c3ccc(F)cc3F)cc21 | inactive | –

Row | SMILES | ratio change, negative = inhibition | Potency
45 | O=C1COc2ccc(C(=O)COC(=O)C3CC(O)CN3S(=O)(=O)c3ccc(Cl)cc3)cc2N1 (stereo unspecified) | inactive | –
46 | COc1cc2c(C(=O)N3CCN(C)CC3)c(CSc3ccccc3)n(C)c2cc1Br | inactive | –
47 | CCOC(=O)c1c(-c2cccc(C)c2)csc1NC(=O)c1c(-c2ccccc2)noc1C | – | 0.631 µM (active)
48 | CCc1nnc2c3ccccc3nc(N3CCN(c4ccc(C)cc4C)CC3)n12 | inactive | –
49 | CC12CN(NC(=O)c3ccc(Cl)cc3)C3(C#N)CC1CCC23C (stereo unspecified) | inactive | –
50 | CSc1ccc(S(=O)(=O)NC2CCCCC2)cc1 | inactive | –
51 | CC1(C)CC(CNCCC(c2ccc(F)cc2)c2ccco2)CCO1 (stereo unspecified) | inactive | –
52 | CCN(Cc1ccccc1)S(=O)(=O)c1ccc2c(c1)CCCN2C(C)=O | inactive | –
53 | Cc1ccc(CSc2nc3cccnc3n2Cc2ccc(C(=O)NC3CC3)cc2)cc1 | inactive | –
54 | CC1(C)CN(c2ccc(-c3ccnc4ncnn34)cc2)C1=O | inactive | –
55 | Cc1cc(C)cc(OCC(=O)O/N=C(\N)Cc2ccc([N+](=O)[O-])cc2)c1 | inactive | –
56 | Cc1ccc([N+](=O)[O-])c(OCCCNCC(C)O)c1 (stereo unspecified) | inactive | –
57 | COC(=O)c1c(NC(=O)CCCC(=O)O)sc2c1CCCCC2 | inactive | –
58 | CC(C)(C)n1nnnc1C(c1ccc2ncccc2c1)N1CCSCC1 (stereo unspecified) | – | 6.31 µM (active)
59 | CCOc1ccccc1N1CCN(C(=O)COc2ccc3c(C)cc(=O)oc3c2)CC1 | inactive | –
60 | CN1CCN(C(CNC(=O)c2ccccc2F)c2ccc3c(c2)OCO3)CC1 (stereo unspecified) | inactive | –
61 | COc1ccc(C2=NN(C(=O)CCC(=O)O)C(c3cccs3)C2)cc1OC (stereo unspecified) | inactive | –
62 | CC(=O)c1ccc(NC(=O)CSc2nc(-c3ccccc3F)nc3c2c(=O)n(C)c(=O)n3C)cc1 | inactive | –
63 | CCOCCc1nn2c(=O)cc(COC(=O)CNC(=O)c3ccc(C(C)(C)C)cc3)nc2s1 | inactive | –
64 | CCOC(=O)c1c(SCC(=O)Nc2cccc(C)c2C)nc(=O)[nH]c1C | inactive | –
65 | COc1cccc(NC(=O)C(=O)NCC(c2ccc3c(c2)OCO3)N2CCN(C)CC2)c1 (stereo unspecified) | inactive | –
66 | CC1CCC(NS(=O)(=O)c2ccc3c(c2)n(C)c(=O)c(=O)n3C)CC1 (stereo unspecified) | inactive | –
